{"source": "PubChem BioAssay AID455", "about": "(Sanford-Burnham Center for Chemical Genomics, 2006)", "note": "In all, about 10,000 compounds went through this assay and about 20 (0.2%) were called active. This is one part of a sample in which actives are shown more often than they occur.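 The calls were made as follows: active = a compound raising TNF-alpha-driven VCAM-1 surface staining, with its hit status upheld on visual or statistical review; inactive = the rest, including hits rejected on review.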"}
{"assay": "enhancers of VCAM-1 display on endothelial cells, cell-based, plate reader, pooled HUVEC, TNFa stimulus (AID 455);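 as to augmentation: 0% = TNFa plus DMSO wells and 100% = a visually confirmed top hit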", "conditions": "HUVEC TNFa-induced VCAM-1 immunofluorescence; active compounds read high,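 tested at 5 µM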"}
{"smiles": "COc1ccccc1/C=C1/C(=N/O)C2CCN1CC2", "augmentation": "81.5% (active)"}
{"smiles": "Cc1cccc(N2CCc3c2nc2ccccc2c3N)c1", "augmentation": "inactive"}
{"smiles": "O=C(CCCOc1ccc(Cl)cc1Cl)N1CCC2(CC1)OCCO2", "augmentation": "inactive"}
{"smiles": "COc1ccc(C2SCC(=O)Nc3c2c(=O)[nH]n3C2CCCCCC2)cc1OC", "note": "(stereo not given)", "augmentation": "inactive"}
{"smiles": "O=C(Cn1ncc2c3ccccc3n(Cc3ccc(F)cc3)c2c1=O)N1CCC2(CC1)OCCO2", "augmentation": "inactive"}
